Assay outcomes as filed in PubChem BioAssay.
Compounds with a hit are over-represented: about 3.4% of the library has one in this group of screens.
TEAD-YAP block: TEAD-YAP interaction inhibition. HEK-TIYL cells, TEAD-Gal4/YAP UAS-luciferase luminescence. AID 1259422. 640,000 tested, 1.4% active. inhibition, % at 9.12 µM; in the data active means inhibition above about 32%;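 further: 0% = median of test compound wells and 100% = reference inhibitor wells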
MITF inh: human MITF inhibition, primary screen. O75030. AlphaScreen MITF homodimerization, bead proximity signal. inhibition, % at 2.6 µM. 650,000 tested, 0.91% active; in the data active means inhibition above about 50%;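 further: 0% = vehicle wells with protein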
Target sequence (O75030 whole entry, looked up): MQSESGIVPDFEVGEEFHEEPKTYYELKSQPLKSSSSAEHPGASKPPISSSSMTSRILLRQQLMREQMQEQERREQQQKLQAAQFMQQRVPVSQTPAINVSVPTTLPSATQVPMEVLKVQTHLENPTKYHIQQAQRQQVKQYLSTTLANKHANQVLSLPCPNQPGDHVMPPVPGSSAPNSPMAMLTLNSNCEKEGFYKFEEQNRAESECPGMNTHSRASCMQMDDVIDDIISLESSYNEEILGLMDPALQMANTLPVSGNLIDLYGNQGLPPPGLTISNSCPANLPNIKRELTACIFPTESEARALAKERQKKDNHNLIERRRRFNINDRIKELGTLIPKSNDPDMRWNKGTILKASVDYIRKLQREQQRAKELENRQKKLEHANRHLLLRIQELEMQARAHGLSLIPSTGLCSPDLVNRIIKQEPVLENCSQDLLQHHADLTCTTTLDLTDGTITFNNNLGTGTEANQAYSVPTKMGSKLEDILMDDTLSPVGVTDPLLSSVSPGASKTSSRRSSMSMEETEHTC
FBW7 activator: human FBW7 E3 ligase activation, primary screen | Q969H0 | AlphaScreen FBW7–phospho-cyclin E peptide binding, activator screen | normalized activity (activation), % at 26.1 µM | 650,000 tested, 0.13% active | AID 1259310; in the data active means normalized activity above about 1.9%;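 further: purified mutant Fbw7 with reduced substrate affinity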
GPR151 activ: activators of human GPR151; PathHunter beta-arrestin GPR151 cells, luminescence; activation, % at 11.2 µM; 650,000 tested, 1% active; in the data active means activation above about 4.9%;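 further: 0% = median of compound wells and 100% = cells with positive control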
Numbers without * were called inactive; ! = not active in a repeat.

SMILES | TEAD-YAP block | MITF inh | FBW7 activator | GPR151 activ
COc1cc(C(=O)OCC(=O)NCCc2ccc(F)cc2)cc(Br)c1O | 11.1 | 14.6 | 0.0 | -0.7
CCOC(=O)C(C)OC(=O)c1ccc(Cl)c([N+](=O)[O-])c1 (centres undefined) | 2.3 | 1.2 | -0.1 | -1.0
CC(C)c1ccc(-c2cc(C(=O)O)c3ccccc3n2)cc1 | 73.5* | 8.8 | 0.3 | -4.7
CC(=O)c1cccc(NC(=O)Nc2ccccc2)c1 | -24.7 | 0.3 | 0.1 | -1.4
Nc1ccc2nc(-c3ccc([N+](=O)[O-])cc3)[nH]c2c1 | -13.2 | 3.1 | 0.1 | -4.7
CCCOc1ccc(C(Nc2ccccn2)c2ccc3cccnc3c2O)cc1 (centres undefined) | 21.0 | 18.6 | 0.0 | -1.9
Fc1ccccc1N1CCN(Cc2cccnc2)CC1 | 6.9 | 45.6 | -0.1 | -0.1
N#Cc1cc2c(nc1SCC(=O)Nc1nc3ccccc3s1)CCC2 | 90.0* | 3.0 | 0.0 | 0.8
COc1ccc(OCC(=O)N2c3ccccc3Sc3ccc(Cl)cc32)cc1 | -5.7 | -0.2 | -0.1 | 1.1
N#C/C(=C\c1ccc(OCC(=O)NCC2CCCO2)cc1)C(=O)NCCc1ccccc1 (centres undefined) | 0.5 | 7.7 | 2.0* | -0.1
Nc1c(C(F)(F)F)cc(C(F)(F)F)cc1C(F)(F)F | -4.5 | -1.4 | 0.2 | -1.6
CC1CCc2cc(F)ccc2N1S(=O)(=O)c1c(N)n(C)c(=O)n(C)c1=O (centres undefined) | -5.7 | -1.7 | 0.3 | -0.2
Cc1ccc(C(=O)COC(=O)c2ccc3c(c2)C(=O)N(c2ccc(Cl)cc2)C3=O)cc1[N+](=O)[O-] | -6.2 | 13.2 | 0.4 | -0.6
O=C(Nc1ccc(I)cc1)c1cn(-c2ccccc2)nc1-c1ccncc1 | -3.0 | 7.2 | 0.0 | 1.0
COc1ccc(Cl)cc1NC1=C(Cl)C(=O)N(Cc2ccccc2)C1=O | 71.6* | 63.7* | -0.2 | -1.5
CCOc1cc(C(=O)N/N=C/c2ccc(O)cc2O)cc(OCC)c1OCC | 72.2* | 9.7 | -0.5 | 1.6
Cc1cc(C)c(S(=O)(=O)N2CCc3ccccc32)cc1[N+](=O)[O-] | 63.5* | 49.4 | -0.1 | 0.6
CC(=O)O[C@@H]1[C@@H](O)CN[C@@H]1Cc1ccccc1 | 101.2* | -1.7 | -0.1 | -2.5
CC(=O)NC1=NN(C(C)=O)C(C)(c2ccc(OC(C)=O)cc2)S1 (centres undefined) | 66.0* | 8.6 | 0.3 | 0.9
Oc1ccc(/C=N\Nc2nncc(-c3ccccc3)n2)cc1 | -1.1 | 4.5 | 0.6 | -0.2
Nc1c(C(=O)Nc2nccs2)sc2nc3c(cc12)CCCC3 | 76.6* | -18.6 | 0.0 | -0.8
O=C(CCC1=NNC(=O)CC1)NCCN1Cc2ccccc2OC(c2ccccc2F)C1 (centres undefined) | 0.2 | 5.4 | -0.2 | 0.8
O=C(Nc1ccc(N2CCOCC2)cc1)c1ccco1 | 62.4* | 9.4 | 0.1 | -4.8
Cc1sc(NC(=O)Cc2cccs2)nc1-c1ccc2c(c1)CC(C)N2S(C)(=O)=O (centres undefined) | 52.3* | 7.4 | -0.2 | 1.5
O=C(N/N=C\c1ccc(O)cc1O)C(=O)N/N=C/c1ccc(O)cc1O | 13.3 | 68.8* | -1.3 | -0.5
SMILES | TEAD-YAP block | MITF inh | FBW7 activator | GPR151 activ
CNC[C@H](O)c1ccc(O)c(O)c1 | -11.2 | 56.2*! | -0.1 | 0.2
O=C(O)c1cc2c3c(c1)C1C=CCC1C(c1ccccc1)N3CC1CC=CC21 (centres undefined) | 12.8 | 56.4* | 0.1 | 1.3
CC(=O)NC1=NN(C(C)=O)C(C)(c2cccc(OC(=O)c3ccccc3)c2)S1 (centres undefined) | 60.5* | 22.4 | 0.2 | -0.3
CC(c1ccon1)N(C)C(=O)c1cc(COc2cccc3cnccc23)on1 (centres undefined) | 34.2* | 14.5 | 0.0 | -0.6
Cc1ccc2onc(CC(=O)Nc3ccc(Cl)cc3)c2c1 | 2.5 | 5.9 | 0.1 | -1.1
S=c1[nH]nc(-c2ccc(Cl)cc2)n1-c1ccccc1 | 14.7 | 12.1 | 0.1 | -1.5
Cc1ccc(CNC(=O)C(=O)NCc2ccc(Cl)cc2)cc1 | 3.2 | 11.1 | 0.3 | -0.1
CC(=O)c1cccc(-c2nc(NCCCN3CCCC3=O)c3ncn(-c4ccccc4)c3n2)c1 | 57.9* | -6.8 | -0.1 | -0.8
CC1CCN(C(c2ccncc2)c2ccc3cccnc3c2O)CC1 (centres undefined) | 20.0 | 89.2* | -0.4 | -2.6
O=C(c1ccccc1)N1CCC(N2CCCCCC2)CC1 | 9.9 | 20.2 | 0.0 | -0.6
COc1ccc(CNc2nc(C)c(-c3ccn(CCO)n3)s2)c(OC)c1OC | -12.5 | -1.5 | -0.1 | 0.9
CCCn1cc(-c2ccc(Nc3nccc(-c4cncc(N5CCOCC5)c4)n3)cc2)cn1 | 46.8* | 7.3 | 0.2 | 1.0
N#CC1=C(N)Oc2c(ccc3ccccc23)C1c1cccc(F)c1 (centres undefined) | 4.9 | -0.1 | 0.8 | -0.1
CCOC(=O)c1cnc2ccc(OC)cc2c1Nc1ccccc1C | -4.5 | 2.9 | 0.0 | -0.1
O=C(CSCC(=O)N1CCCCC1)Nc1nc(-c2cccs2)cs1 | -5.2 | 9.9 | 0.3 | -1.0
O=C(c1ccc(-c2nc3ccccc3s2)s1)N1CCCC1 | 88.7* | 0.7 | 0.1 | -3.4
CNC(=O)N(C1=NCC(C)S1)c1cccc(Cl)c1 (centres undefined) | 40.0* | 9.1 | -0.1 | -0.8
O=C(Nc1cccnc1)c1cccc(S(=O)(=O)N2CCCCCC2)c1 | 7.1 | 17.1 | 1.0 | -0.6
CC1=NN(c2ccccc2)C(=O)/C1=C/c1ccc(N2CCCC2)c(F)c1 | 5.8 | 12.3 | -0.2 | 0.9
COc1ccc(C2=N/C(=C\c3ccc(OC(C)=O)cc3)C(=O)O2)c(Br)c1 | 1.7 | 1.0 | 0.0 | -1.8
CC(/C=N\NC(=O)Cc1cccn1C)=C\c1ccccc1 | -8.9 | -4.5 | 0.0 | 0.9
Cc1noc(C)c1-c1nc2ncnc(Nc3ccc(N4CCOCC4)cc3)c2[nH]1 | 32.6* | 13.2 | -0.3 | -1.2
CS(=O)(=O)c1cnc(-c2ccncc2)nc1-c1ccc(C(F)(F)F)cc1 | -4.8 | 8.2 | 0.4 | -2.1
CC(C)(C)c1ccc(-c2nc3cc(NC(=S)NC(=O)c4ccco4)ccc3o2)cc1 | 43.4* | 12.7 | 1.0 | 4.7
CC(C)n1nc(C(=O)NN)c2ccccc2c1=O | 51.4* | -7.1 | 0.1 | 0.2
SMILES | TEAD-YAP block | MITF inh | FBW7 activator | GPR151 activ
CN(C)N1C(N)=C(C#N)C(c2ccccc2Cl)C2=C1CC(c1ccccc1)CC2=O (centres undefined) | 38.6* | -9.7 | -0.1 | -1.9
COc1ccc(OC)c(NC(=O)CSc2nnc(-c3ccccc3)n2-n2cccc2)c1 | 5.8 | 13.6 | 0.0 | -1.1
COc1cc2c(cc1OC)C(COc1ccc([N+](=O)[O-])cc1)N(C(=O)c1ccc3c(c1)OCO3)CC2 (centres undefined) | 1.4 | 10.5 | 2.1* | -1.1
O=C(Nc1ccc(-c2nc3cccnc3s2)cc1)C1CC1 | 74.7* | 9.9 | 0.1 | -4.1
Cc1nc2ccccn2c1C(=O)N1CC(C)CC(C)C1 (centres undefined) | -2.7 | 7.5 | -0.3 | 0.1
CCOC(=O)/C(=C/c1cc2ccccc2[nH]1)[N+](=O)[O-] | -15.4 | 23.0 | -0.2 | 0.1
CC(C)(C)c1ccc2oc(-c3ccc(N)cc3)nc2c1 | 68.7* | 3.6 | 0.2 | -0.1
Cc1ccc(S(=O)(=O)Nc2ccc(S(=O)(=O)Nc3ccc(Cl)cc3)cc2)cc1 | 6.0 | 18.5 | 0.2 | 3.0
Cc1cccc(Cl)c1OCCCCn1ccnc1 | 0.9 | 0.8 | -0.3 | -0.9
CN(CCc1ccccn1)Cc1cc2c(cc1[N+](=O)[O-])OCO2 | -8.8 | 8.0 | -0.1 | 0.9
NC(=O)CSc1nnnn1-c1ccc(Cl)cc1 | 0.8 | 5.5 | 0.3 | 2.0
CCn1c(Cn2cnc([N+](=O)[O-])n2)nnc1SC | 3.5 | 3.8 | -0.2 | 0.1
